Sequences and labels used below:
B1: chr1:3780741:3780842:-|3pUTR|ENSG00000130764|unk|total|mutant (ssRNA)
RNA: GGGAGUUCUACAGUCCGACGAUCCCAAGCCGCUGGGACUACAGGUGUGUGCCACUAAGCUCAGCUAAUUUUUGUAUUUUCCGCCGAGACGGGGUUUCACCAUUUUGACCAGGAUGGUCUUGAUCUCUUGACCUCAUGAUCUGUCAACAGAGGAUUGAGCAUCA
B2: chr20:45898604:45898705:+|3pUTR|ENSG00000064601|unk|total|mutant (ssRNA)
RNA: GGGAGUUCUACAGUCCGACGAUCAGAGCCCUGUACAUCCCAGACUGGGCCCAGGGUCUCCCACCGACAGCCUGGGGGCAAGUCCGCACUUUAUUCCCGCAGCAGUUCCUGAAUGGGGUGGCCUGGCCCCUUCUCUGCUUAAAGCAACAGAGGAUUGAGCAUCA
B3: chr17:47844907:47847298:-|three_prime_utr|ENSG00000189120|control|control|control (ssRNA)
RNA: GGGAGUUCUACAGUCCGACGAUCAAGGUGCGUAUUUAUUCAGGGAGGAGGAAAAGUGGUGCAGGGACAGGGAGAUGGGGCGCUAGGGGUUCUUAGUCUCUGGGGCUACUAGGCAGGAUGAAUUUGACUGGGUCGGUAGGAGCUCAACAGAGGAUUGAGCAUCA
B4: ENSG00000070961:be:win_251|CDS|ENSG00000070961|bound_else_gene|NA|bound_elsewhere_windowed (ssRNA)
RNA: GGGAGUUCUACAGUCCGACGAUCUGUUUGGAAAGAAUUUUAUACCUCCUAAAAAGCCAAAAACCUUUCUUCAAUUAGUAUGGGAAGCAUUACAAGAUGUCACUUUAAUUAUAUUAGAAAUUGCAGCCAUAGUAUCAUUGGGCCCAACAGAGGAUUGAGCAUCA
B5: chr3:167478683:167478996:-|three_prime_utr|ENSG00000174776|control|control|control (ssRNA)
RNA: GGGAGUUCUACAGUCCGACGAUCCUGCCUUUUAUUUUAUUUUAUAUUUAAACUUCAGGAAGUUUUCUCUUCAUGGGAUAAUUUAGUACUGCUUUUAUCUAUCAUCUGUCAAUUUCUCUGUAUUCUUAAUAAAAUAAAUAUUGACAACAGAGGAUUGAGCAUCA
B6: chr17:67340809:67340863:-|CDS_3pUTR|ENSG00000197170|msi1_unk|FALSE|overlapping (ssRNA)
RNA: GGGAGUUCUACAGUCCGACGAUCACAAAACUACGCAUCUCAUAGCCAAAGAGGAGAUGAUACAUAAUCUACAAUAAGGGUCUUAGUGCUUUAGAAAAAAGUUAAAAUUGGAAGUCAUUAAAAAAAGACUGUUAUAAUGGUGUACAACAGAGGAUUGAGCAUCA
B7: chr5:134606522:134606623:-|3pUTR|ENSG00000152700|msi1_unk|FALSE|overlapping (ssRNA)
RNA: GGGAGUUCUACAGUCCGACGAUCAACUAUAAACCAUAUUUAAAAGCUCAUCAUGUUAAAUUUUUUAUGUACUUUUCUGGAACUAGUUUUUAAAUUUUAGAUUAUAUGUCCACCUAUCUUAAGUGUACAGUUAAUAAUUAGCUUCAACAGAGGAUUGAGCAUCA
B8: chr5:134606522:134606623:-|3pUTR|ENSG00000152700|msi1_unk|total|mutant (ssRNA)
RNA: B7 RNA with U83C, A84C, U97C, A98C, U138C, A139C
B9: ENSG00000070961:be:win_6101|3pUTR|ENSG00000070961|bound_else_gene|NA|bound_elsewhere_windowed (ssRNA)
RNA: GGGAGUUCUACAGUCCGACGAUCUAAAGAUCUUGGAUCCCAUUAUAUAGUAUGUAUAGCUGAAAUCUGUAAUUCAAUCACUUUUUCUCUUUUAUCCUCUAACCAAAAAAUUGUUUAAUUUUGCAUCCCAAAUGUUUUUAAUCUCAACAGAGGAUUGAGCAUCA
B10: chr6:142752714:142752806:-|3pUTR|ENSG00000010818|msi1_unk|FALSE|overlapping (ssRNA)
RNA: GGGAGUUCUACAGUCCGACGAUCUUUUCUUUACUUUGCUUAUAUUCUUAUAAGCAUUUUUUAGCAGUAAUUUGUACAUAUUUUAGAAUUUGUGUAUCUGCUUUGUAAUAAAUGUAAUUUCUUUCCUUUUUUGGACACUUGGAUCAACAGAGGAUUGAGCAUCA
B11: ENSG00000198589:be:win_9001|3pUTR|ENSG00000198589|bound_else_gene|NA|bound_elsewhere_windowed (ssRNA)
RNA: GGGAGUUCUACAGUCCGACGAUCUUCUUCAGCACUAAUAUUUCUGGGAUUUAAAUAGUAAUGUUUAAAUUAUGGUAAAUGUAAUUUAAAACAUCUCAAUUAAGUCUGUCUAUCAAUAUUGUUCUUCAAGCAUGUUUUAGACCUCAACAGAGGAUUGAGCAUCA
B12: chr4:110049619:110049852:-|3pUTR|ENSG00000170522|msi1|FALSE|unique (ssRNA)
RNA: GGGAGUUCUACAGUCCGACGAUCUUGUUCAAUGUGACAUAAUAGUAUUAUAAUUGGUUAAGUAGCUUAAUGAUUAGGCAAACUAGAUGAAAAGAUUAGGGGCUUCCACACUGCAUAGAUUACACGCACAUAGCCACGCAUACACAACAGAGGAUUGAGCAUCA
B13: ENSG00000070961:be:win_6051|3pUTR|ENSG00000070961|bound_else_gene|NA|bound_elsewhere_windowed (ssRNA)
RNA: GGGAGUUCUACAGUCCGACGAUCCAGAAAUUUCCAGAGCAUUAUGUAGGUAGAAAAAAAUGCAAGCAAGCUGUUAAAGAUCUUGGAUCCCAUUAUAUAGUAUGUAUAGCUGAAAUCUGUAAUUCAAUCACUUUUUCUCUUUUACAACAGAGGAUUGAGCAUCA
B14: chr8:23843870:23844003:-|3pUTR|ENSG00000159167|msi1|FALSE|unique (ssRNA)
RNA: GGGAGUUCUACAGUCCGACGAUCAAUUCCAGAGGACUCUGCUUAAACAAAGCAGUAUAUAAUAACUUUAUUGCAUAUAGAUUUAGUUUUGUAACUUAGCUUUAUUUUUCUUUUCCUGGGAAUGGAAUAACUAUCUCACUUCCACAACAGAGGAUUGAGCAUCA
B15: chr9:14618660:14618761:-|3pUTR|ENSG00000175893|msi1|FALSE|unique (ssRNA)
RNA: GGGAGUUCUACAGUCCGACGAUCUUAGCUUUCCACAGGGAUUUCUUGAAAUGCUUUUGUUAUUAAACUCAAAAGGCAGUGAUUAGGAUGAAAUAAUUGUACAUAAUUUAUUUUAGUACUGACAGUGUUACAGAUUCUAAUUUACAACAGAGGAUUGAGCAUCA
B16: chr4:113382420:113382521:+|3pUTR|ENSG00000145362|msi1|FALSE|bound_elsewhere (ssRNA)
RNA: GGGAGUUCUACAGUCCGACGAUCUCUUCAGGUCUUUAGAUCUUGGACAAGUUGGCAGGGUAUUUUAAAAGCUAUAACUACUGUAGUUUUCCAGUUUUCAUUGCUGCUUUAGCAAACCACGCUGUCUUACAGUGGUACUUUCUUCAACAGAGGAUUGAGCAUCA
B17: chr2:171482635:171482736:+|3pUTR|ENSG00000115827|unk|FALSE|unique (ssRNA)
RNA: GGGAGUUCUACAGUCCGACGAUCCAAGAGUGUUUCAGAAUAGGAUGUCUUAAGACUUCAGUCAUGUCAGAGAUUUUUUUUUUUAGGUGAUUAUUGAGUUUCUCCUUCUCCUUUAAGUCAUCACCUUCCUUUUAUGAAAUGAUACAACAGAGGAUUGAGCAUCA
B18: chr9:104535772:104536723:-|CDS|ENSG00000204246|control|control|control (ssRNA)
RNA: GGGAGUUCUACAGUCCGACGAUCGACAAGCUCAUUUCUCUGUUUUAUGGGGUAGUGACACCCAUGCUGAAUCCUAUACUCUAUAGCUUGAGAAAUAAGGAUGUAAAAGCUGCUGUAAAAUAUUUGCUGAACAAAAAACCAAUUCAACAGAGGAUUGAGCAUCA
B19: chr8:23842113:23842214:-|3pUTR|ENSG00000159167|msi1|FALSE|unique (ssRNA)
RNA: GGGAGUUCUACAGUCCGACGAUCACUUUAGACAUUUUUGUGCCAUUAUAUUUGCAUUAUGUAUUUAUAAUUUAAAUGAUAUUUAGGUUUUUGGCUGAGUACUGGAAUAAACAGUGAGCAUAUCUGGUAUAUGUCAUUAUUUAUCAACAGAGGAUUGAGCAUCA
B20: ENSG00000112936:stop:overlap|stop_codon|ENSG00000112936|stop_codon|NA|stop_codon (ssRNA)
RNA: GGGAGUUCUACAGUCCGACGAUCGAUGCAGAGGGCAGAGCAUCUCUGUCACCAGCAUAAGGCCUUGUGCUGCGGAAACCCAGUAGGCUCCUGGAGGCCCUGGUCAGCUUGCUUGGAAUCCAGCAGGCAGCUGGGGCUGAGUGACAACAGAGGAUUGAGCAUCA
B21: ENSG00000170312:stop:overlap|stop_codon|ENSG00000170312|stop_codon|NA|stop_codon (ssRNA)
RNA: GGGAGUUCUACAGUCCGACGAUCGCAAAAUGGCACUGAAUCAUCCAUAUUUUAAUGAUUUGGACAAUCAGAUUAAGAAGAUGUAGCUUUCUGACAAAAAGUUUCCAUAUGUUAUAUCAACAGAUAGUUGUGUUUUUAUUGUUACAACAGAGGAUUGAGCAUCA
B22: chr2:69942770:69942871:+|3pUTR|ENSG00000059728|unk|FALSE|unique (ssRNA)
RNA: GGGAGUUCUACAGUCCGACGAUCUGUUUCCAGAUGUUUCUUUAUGUAAAUAUGACGCCAAUGUAAAUCCUGUGUCAAGAUCAUAGAGAAUGGUGCUUUUUACUACAGUUAGCACAUGCAUUUUUAGAAACUACUACAUGUUUUCAACAGAGGAUUGAGCAUCA

Residue numbers refer to the chain shown, from its start. The full ranking holds about 5,800 sequences; the median of “enrichment r” is about 0.68, and the highest 2% start at about 11. The list comes from a sample in which the highest values are over-represented; it also holds similar and randomly drawn sequences.

In the experiment the target is T1, UNK ZnF1-6 (called full-length) (human, UniProt Q9C0B0 30-357).
T1 sequence: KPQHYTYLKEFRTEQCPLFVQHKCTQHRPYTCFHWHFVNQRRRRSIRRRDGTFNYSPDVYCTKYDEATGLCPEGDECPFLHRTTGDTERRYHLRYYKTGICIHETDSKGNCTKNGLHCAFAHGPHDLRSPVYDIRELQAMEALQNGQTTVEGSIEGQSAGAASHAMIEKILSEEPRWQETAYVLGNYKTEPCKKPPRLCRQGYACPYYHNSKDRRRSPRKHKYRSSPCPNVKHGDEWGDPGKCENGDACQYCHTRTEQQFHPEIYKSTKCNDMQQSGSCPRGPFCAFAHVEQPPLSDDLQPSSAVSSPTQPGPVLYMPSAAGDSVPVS
In words: nsRBNS (natural sequence RNA bind-n-seq); RBNS binding buffer (assumed for nsRBNS): 25 mM Tris pH 7.5, 150 mM KCl, 3 mM MgCl2, 0.01% Triton X-100, 500 ug/ml BSA, 20 U/ml SUPERase-In, 4 C; UNK is unkempt and MSI1 is Musashi-1; names of the RNAs are library labels; protein concentration not given here; high values mean tight binding.
The molecule B1 yielded a binding signal of 0.591 enrichment R.
The result for B2 reads 1.01 enrichment R; that for B3, 1.32 enrichment R.
The result for B4 reads 5.79 enrichment R.
As to B5, the binding signal was 2.14 enrichment R.
Turning to B6, the binding signal amounted to 0.932 enrichment R.
The result for B7 reads 25.7 enrichment R.
Then B8, with 2.06 enrichment R; and B9, with 39 enrichment R; and B10, with 2.11 enrichment R.
For the molecule B11, the binding signal stood at 0.446 enrichment R.
In turn, B12 yielded a binding signal of 14.6 enrichment R.
The result for B13 reads 3.07 enrichment R; that for B14, 13.9 enrichment R; that for B15, 0.961 enrichment R.
Then B16, with 0.392 enrichment R; and B17, with 1.03 enrichment R.
In turn, B18 yielded a binding signal of 0.451 enrichment R.
In the case of B19, the binding signal came out at 3.25 enrichment R.
Then B20, with 0.329 enrichment R; and B21, with 0.706 enrichment R.
Then B22, with 0.538 enrichment R.
